Results reported in PubChem BioAssay (NCI).
About 83,000 compounds went through this panel and 20% of them were active in at least one assay; those are over-represented in the sample as a whole.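 Assay: single dose, 48 h. Readout: percent growth (0 = no net growth; negative = cell death). Active: <10.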 Unmarked numbers belong to inactive results. Calls of active or inactive are those of the source.

What was measured:
Assay in all cases: NCI-60 one-dose screen, 48 h (100 = growth as untreated, 0 = no growth, -100 = all killed)
[1] = system: DU-145 prostate; details: 10 µM unless noted
[2] = system: K-562 leukemia; details: 10 µM unless noted
[3] = system: MALME-3M melanoma; details: 10 µM unless noted
[4] = system: MDA-MB-231 breast; details: 10 µM unless noted
[5] = system: RXF 393 renal; details: 10 µM unless noted
[6] = system: SF-268 CNS; details: 10 µM unless noted
[7] = system: SF-295 CNS; details: 10 µM unless noted
[8] = system: SF-539 CNS; details: 10 µM unless noted
[9] = system: UACC-257 melanoma; details: 10 µM unless noted
[10] = system: M14 melanoma; details: 10 µM unless noted
[11] = system: HCT-15 colon; details: 10 µM unless noted
[12] = system: HT29 colon; details: 10 µM unless noted
[13] = system: SNB-19 CNS; details: 10 µM unless noted
[14] = system: U251 CNS; details: 10 µM unless noted
[15] = system: PC-3 prostate; details: 10 µM unless noted
[16] = system: SK-MEL-5 melanoma; details: 10 µM unless noted
[17] = system: UACC-62 melanoma; details: 10 µM unless noted
[18] = system: LOX IMVI melanoma; details: 10 µM
[19] = system: SK-MEL-28 melanoma; details: 10 µM unless noted

Row | Structure (SMILES) | growth [1] [%] | growth [2] | growth [3] | growth [4] | growth [5] | growth [6] [%] | growth [7] [%] | growth [8] | growth [9] [%] | growth [10] | growth [11] | growth [12] | growth [13] [%] | growth [14] | growth [15] | growth [16] | growth [17] | growth [18] | growth [19] [%]
1 | Cn1cc(-c2nc(N)nnc2-c2c[nH]c3ccc(Br)cc23)c2cc(Br)cnc21 | 14.2 | 0.943% (active) | 4.82% (active) | 11.4% | -8.55% (active) | 10.9 | 11.4 | -9.44% (active) | 47.3 | 0.895% (active) | 3.67% (active) | -31.5% (active) | 33.9 | 8.22% (active) | 3.39% (active) | -63.5% (active) | 8.26% (active) | 17.3% | 27.1
2 | Cc1ccc(-c2nc(C#N)c(S(=O)(=O)N3CCN(S(=O)(=O)c4ccccc4)CC3)o2)cc1 | 28.8 | -28.1% (active) | -77.4% (active) | 31.4% | -89.2% (active) | 56.5 | 149 | -43.4% (active) | 44.7 | -21.3% (active) | -85.8% (active) | -56% (active) | 74.9 | 24.3% | 52.3% | 0.485% (active) | 18.5% | -92.2% (active) | 18.9
3 | CN1C(=O)/C(=C/c2ccc(C(=O)Nc3ncc(Cc4ccc(Cl)cc4Cl)s3)cc2)SC1=S | 30.7 | 24.3% | 23.1% | 43.6% | 30.9% | 47 | 10.8 | 36.9% | 33.1 | 11.6% | 25.7% | 19.7% | 66.6 | 72.7% | 38.9% | 17.1% | 8.83% (active) | 29.7% | 41
4 | CCCn1cc(-c2nc(Nc3ccc(C(=O)NCCCCNc4cccc5c4C(=O)N(C4CCC(=O)NC4=O)C5=O)cc3)nc3[nH]ccc23)cn1 (stereo not drawn) | 64.1 | 15.8% | -24.4% (active) | -23.3% (active) | 34.9% | 28.2 | 28.3 | 26.6% | 96.4 | 21.4% | 40.1% | 28.1% | 23.4 | 54.1% | 3.62% (active) | 15.8% | 74.6% | 90.5% | 59.3
5 | Cc1ccc([C@H]2C(C(=O)c3ccc(Cl)cc3)C3(N[C@@H]2c2ccccc2)C(=O)Nc2ccc(Cl)cc23)cc1 (stereo partly drawn) | 71.8 | 22.2% | 87.2% | 50.7% | 27% | 55.8 | 48.2 | 77% | 69.8 | 44.8% | 47.1% | 3.1% (active) | 66.2 | 47.9% | 14% | 77.9% | 33.8% | 39.8% | 69.4
6 | CC(/C=C1\SC(=S)N(CCCC(=O)NC(CC(C)C)C(=O)O)C1=O)=C\c1ccccc1 (stereo not drawn) | 98.7 | 82.8% | 104% | 99.8% | 96.2% | 100 | 97.4 | 96% | 104 | 78.6% | 98.6% | 119% | 93.8 | 79.6% | 55.9% | 88.1% | 76% | 53.2% | 94.8
7 | Cn1cc(-c2cc(N)n3nc(-c4cn(C)c5ncccc45)cc3n2)c2cccnc21 | 83.2 | 5.55% (active) | 97.3% | -22.4% (active) | 58.8% | 92.7 | 62.6 | 84.2% | 100 | 93.1% | -91.7% (active) | -66.7% (active) | 101 | -46.1% (active) | 79.7% | 68.4% | 102% | -100% (active) | 106
